In the supplement of paper PMC4206467 one finds ATP content data, which are given here for 40 molecules.

For the assay, the system named is Perkinsus marinus PRA240. As to the kind of experiment: ATP content (proliferation) relative to DMSO control; higher = more parasite growth (less inhibition). The settings on record: 20 µM; 4 days. The method, then:
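Perkinsus marinus PRA240 trophozoites (2-5x10^6 cells/ml, 100 µl, 96-well) were exposed once to MMV Malaria Box compounds at 20 µM (0.1% DMSO) in triplicate. ATP content (ATPlite bioluminescence) was read at day 4 post-exposure and normalised to DMSO + cells control wells (100% activity). Compounds were identified by joining plate and well to the Malaria Box list.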
In turn, `CCOc1ccc(N2C(N)=NC(N)=NC2(C)C)cc1` came in with an ATP content of 114%. The molecule `CCOc1ccc(-n2cc(-c3ccccc3)c3c(SCc4cc(C)ccc4C)ncnc32)cc1` registered an ATP content of 171%. `O=C(Cc1ccccc1)NC(c1ccc(Cl)cc1)c1c(O)ccc2ccccc12` (stereo not given): the ATP content is 36%. In the case of `O=C1C2=C(Nc3ccccc3SC2c2ccccc2)c2ccccc21` (stereo not given), the ATP content was 17.1%. Molecule `COCCNC(=O)c1ccc(OC2CCN(Cc3ccc(F)c(F)c3)CC2)c(Cl)c1` had an ATP content of 86.4%.

Take `COc1ccc(C2c3ccc4ccccc4c3Oc3ncn(CCCn4ccnc4)c(=N)c32)cc1OC` (stereo not given): the ATP content came to 121%. Consider `CCN(CC)CCNc1ccnc2cc3ccccc3cc12`, for which the ATP content is 107%. For the molecule `c1ccc(C2=Nc3ccccc3N=C(c3ccccc3)c3ccccc32)cc1`, the ATP content turned out to be 117%. `O=c1cc(NC2CCN(CCCc3ccccc3)CC2)c2cc(Cl)ccc2o1` had an ATP content of 167%. With `CCOc1ccc(C=Cc2nc(=O)c3ccccc3o2)cc1`, the ATP content is 14.6%.

`COc1cccc(Nc2nc(N)c3ccccc3n2)c1` registered an ATP content of 9.11%.

As for `O=C(CCl)NCCOc1ccc(Cl)cc1Cl`, the ATP content amounted to 99.9%. The same measure for `COc1nc(Nc2ccc(C(C)C)cc2)nc(OC)n1`: 125%; for `OC(Cn1nnc2ccccc21)Cn1c2ccc(Br)cc2c2cc(Br)ccc21` (stereo not given): 135%. The same measure for `Clc1ccc2[nH]c3c(NCCCN4CCOCC4)ncnc3c2c1`: 163%. Molecule `Clc1cc(Br)ccc1-c1ccc(CNCC2CCNCC2)o1` came in with an ATP content of 243%.

`CCOc1ccc(Nc2ccnc3cc(Cl)ccc23)cc1` yielded an ATP content of 55.2%. `O=c1nc(C=Cc2ccc(Br)cc2)oc2ccccc12`: the ATP content came out at 11.1%. As to `CCCN(CCC)CCCNC(=O)c1cc2c(-c3ccc(OC)c(OC)c3)nn(C)c2s1`, the ATP content was determined as 80.3%.

With `O=C(Nc1cccc(C2=NCCN2)c1)Nc1cccc(C2=NCCN2)c1`, the ATP content was 128%. The value for `CCOc1c(Br)cc(C2C(C(=O)OC)=CN(C)C=C2C(=O)OC)cc1OC` was 123%. `COc1ccc(C2C(C(=O)Nc3cccc(OC)c3)c3ccccc3C(=O)N2C2CCCCC2)cc1` (stereo not given) showed an ATP content of 94.3%. The value for `COc1ccc(CCn2c(=N)c(C(=O)NCc3cccnc3)cc3c(=O)n4cccc(C)c4nc32)cc1` was 140%; that for `Cc1ccc(OCCCCCCNCCO)c(C)c1` was 164%.

The molecule `O=C(Nc1ccccc1O)c1ccc(Oc2cccc(C(=O)Nc3ccccc3O)c2)cc1` came in with an ATP content of 30.4%. For the molecule `Cc1nc2ccccc2c(O)c1CC=C(Cl)Cl`, the ATP content stood at 50.4%. In turn, `COc1ccc(CNC(=O)c2cc3c(=O)n4ccccc4nc3n(CCc3ccccc3)c2=N)cc1` registered an ATP content of 107%. For `CCOc1cc2c(cc1OCC)C(c1cc(Cl)c(O)c(OCC)c1)NCC2` (stereo not given), the ATP content was determined as 97.3%. On to `COc1ccc2nc(C)cc(Nc3ccccc3O)c2c1`, for which the ATP content was 163%. In turn, `CC(C)(C)C(=O)Nc1ccc(C(=O)Nc2cccc(-c3nc4ccccc4[nH]3)c2)cc1` gave an ATP content of 67.7%. `COC(=O)c1ccc(Cl)c2c1C1C=CCC1C(c1cccc3ccccc13)N2` (stereo not given): the ATP content turned out to be 106%.

As for `COc1cccc(C(=O)NC(c2ccc(C)cc2)c2cc(Cl)c3cccnc3c2O)c1` (stereo not given), the ATP content was determined as 39.5%. In the case of `COc1ccc(CCN2CCC(CN(C)Cc3cnn(-c4ccccc4)c3)CC2)cc1`, the ATP content was found to be 110%. The same measure for `Cc1ccc(S(=O)(=O)c2c(COC(=O)c3cccc(C)c3)c(-c3ccccc3)nn2C)cc1`: 162%; for `CCCC(c1nnnn1C1CCCCC1)N1CCN(C(=O)c2ccco2)CC1` (stereo not given): 115%. `FC(F)(F)c1cccc(Nc2nc(-c3ccccc3)nc3ncccc23)c1` registered an ATP content of 108%. With `COCCNCC(O)Cn1c2ccc(Cl)cc2c2cc(Cl)ccc21` (stereo not given), the ATP content was 143%. The value for `Cc1ccc(C)c(Cn2c(N3CCC(C(=O)NCc4cccs4)CC3)nc3ccccc32)c1` was 154%; that for `COc1ccc(C(O)(CCC(C)C)C(CN2CCOCC2)c2ccc(Cl)cc2)cc1` (stereo not given) was 91.9%; that for `CN(C)c1ccc(-c2nc3cc(N)ccc3[nH]2)cc1` was 0.856%.
